# Compounds without any hit were thinned out: in the full panel of roughly 83,000, 20% have a hit.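 Values shown are percent growth following 48 h exposure of cells in 96-well plates to a single concentration of compound; below 10 was considered active.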 A number with no mark means an inactive call. The source made the active and inactive calls.
# Tests used:
# Assay in all cases: NCI-60 one-dose screen, 48 h (100 = growth as untreated, 0 = no growth, -100 = all killed)
# SK-MEL-2 melanoma = details: 10 µM
# EKVX NSCLC = details: 10 µM unless noted
# SN12C renal = details: 10 µM unless noted
# UO-31 renal = details: 10 µM unless noted
# TK-10 renal = details: 10 µM unless noted
# ACHN renal = details: 10 µM unless noted
# A498 renal = details: 10 µM unless noted
# MOLT-4 leukemia = details: 10 µM unless noted
# CCRF-CEM leukemia = details: 10 µM unless noted
# CAKI-1 renal = details: 10 µM unless noted
SMILES,growth (SK-MEL-2 melanoma),growth (EKVX NSCLC),growth (SN12C renal),growth (UO-31 renal),growth (TK-10 renal),growth (ACHN renal),growth (A498 renal),growth (MOLT-4 leukemia),growth (CCRF-CEM leukemia),growth (CAKI-1 renal)
C=CC[n+]1c(/C=C/C=C2\N(C)c3ccccc3C2(C)C)sc2ccc(OC)cc21,-13.4% (active),10.9%,11.7%,13.7%,32.8%,10.8%,17.7%,10.2%,,
Clc1ccc2c(NCCCNCc3ccc4c(c3)OCO4)ccnc2c1,29.3%,71.8%,66.6%,35.8%,78.4%,40.6%,101%,25.1%,41.7%,
Cc1sc2c(c1C)c(=O)nc1c(-c3nc4ccccc4s3)n[nH]n12,95.2%,81.9%,96.7%,73.7%,140%,101%,101%,94.5%,89.2%,
COc1cc(-c2nc(C(=O)NCC(=O)O)nn2-c2ccc(Cl)cc2)cc(OC)c1OC,120%,91.7%,101%,90.5%,117%,112%,107%,100%,,
CC(=O)OCCC/C(=C\c1ccc2ccccc2c1)[N+](=O)[O-],-68.5% (active),42.1%,-66.4% (active),-99.8% (active),-64.4% (active),-92.6% (active),-22.4% (active),-26.1% (active),-49.4% (active),
CCCCCCCCCCCC[n+]1ccccc1,-30.4% (active),5.6% (active),3.89% (active),35%,-54.1% (active),36.2%,19%,-19.1% (active),,
Cc1ccc(NC(=O)NC(=O)CSc2nc3ccccc3nc2C)cc1,68.3%,59.6%,73.7%,64.5%,82.3%,75.6%,69.2%,74.3%,58.9%,
N#Cc1cc2[nH]c3ccc(OC(F)(F)F)cc3c2oc1=O,66.5%,76.1%,95.9%,59.1%,132%,84.4%,76.8%,84.5%,90.4%,
COc1cc(NCCN(CC(C)C)CC(C)C)c2ncc(C)cc2c1,74.8%,74.9%,74.7%,64%,139%,77.7%,113%,54.9%,86.4%,
Nc1c2c(c(O)c3c1=C(CO)C=N3)=NCCS2=O (centres undefined),-51.3% (active),-43.1% (active),-33.2% (active),-66.8% (active),117%,-18.8% (active),-45.6% (active),-33.8% (active),4.74% (active),
Clc1ccc2c(NCCNc3nc(N4CCCC4)nc4ccccc34)ccnc2c1,-42.9% (active),24.4%,3.63% (active),-72.3% (active),-47.3% (active),-83% (active),-5.18% (active),-5.18% (active),5.08% (active),
COc1ccc(-c2nc(N)ncc2Oc2ccccc2OC)c(O)c1,17.4%,40.1%,48.7%,46%,55.9%,43.5%,34.3%,26.9%,19.7%,
CCN(CC)CCNc1ccc(N=Nc2cnc3ccccc3c2)c2ccccc12,-76.9% (active),-2.28% (active),-88.9% (active),-94.2% (active),-79% (active),-69.6% (active),-91.5% (active),-49.7% (active),-78.2% (active),
CCCCN1CCCC[C@@H]1C(=O)N[C@H](C(=O)N(C)[C@H](CCc1nc(C(=O)N[C@@H](Cc2ccccc2)C[C@H](C)C(=O)OC)cs1)C(C)C)C(C)C,68.1%,65.8%,82.2%,52.3%,102%,59.7%,61.2%,35.2%,38.8%,
CC(CCCC(=O)O)c1ccoc1 (centres undefined),105%,96%,105%,86.2%,98.3%,111%,110%,109%,,
CCc1ccc(/C=C/c2ccc(O)c3ncccc23)[n+](C)c1,78.4%,47%,31.4%,27.1%,85.5%,89.3%,29.6%,7.81% (active),22.8%,
Nc1cc2c(cc1Br)-c1c(C(=O)O)cccc1C2O (centres undefined),131%,88.3%,109%,102%,117%,108%,129%,115%,124%,
O=C(Cn1c(=O)ccn(CCCCCCCCOc2ccc(Br)cc2)c1=O)Nc1ccc(Oc2ccc(Cl)cc2)cc1,71%,50.6%,67.1%,32.7%,69.6%,69.1%,54.8%,47.6%,,
COC(=O)C1=C(C(=O)OC)C23C=C(C)C1C2=C(C)C1(CC1)[C@@](C)(O)C3=O (some centres undefined),-54.6% (active),-6% (active),9.49% (active),-28% (active),-6.99% (active),3.21% (active),-44% (active),73.6%,66.5%,
Cc1cc(N2CCOCC2)nc(N(CCNc2ccnc3cc(Cl)ccc23)Cc2cccs2)n1,-39.4% (active),51.5%,42.3%,-8.69% (active),19.4%,1.88% (active),22.8%,-9.25% (active),6.42% (active),
COc1cc(-c2nc(C(=O)Nc3ccc(C)cc3)nn2-c2ccc(F)c(F)c2)cc(OC)c1OC,89.5%,99.9%,97.5%,72.9%,98.8%,105%,112%,94.9%,102%,
O=C1CSC(c2c(F)cccc2Cl)N1NC(=O)C(O)(c1ccccc1)c1ccccc1 (centres undefined),103%,95.2%,93.8%,,113%,99.9%,102%,74%,97%,93.3%
CCN1CCN(c2cc(C)nc(N(CCCNc3ccnc4cc(Cl)ccc34)Cc3cccs3)n2)CC1,-37.8% (active),42.3%,39%,-76.1% (active),-41% (active),7.79% (active),-13.7% (active),5.24% (active),1.95% (active),
CC(=Nc1ccccc1)C1=C(O)C(Cc2ccc(O)cc2)NC1=O (centres undefined),42.2%,20.4%,43.5%,42.3%,68.2%,33.2%,-25.6% (active),-3.04% (active),,
C=CCCCC(=O)CCC(=O)OCC1O[C@@H](O[C@@H]2C(O)[C@@H](OC(C)=O)C(C)O[C@H]2O[C@H](CC=C)CCCCC)C(O)[C@@H](OC(=O)/C(C)=C/C)[C@@H]1OC(=O)/C=C/c1ccccc1 (some centres undefined),4.44% (active),30.5%,3.86% (active),24.5%,27%,23.4%,52.5%,26.7%,29.2%,
CCc1ccc(C2=C(O)C(=O)C(c3ccc(CC)cc3)=C(O)C2=O)cc1,-44.4% (active),-15% (active),-6.25% (active),0.57% (active),5.31% (active),-9.41% (active),-31% (active),-6.88% (active),,
COc1cc2c(cc1OCCCCN1CCN(CC(=O)Nc3ccc(Cl)cc3C(=O)c3ccccc3Cl)CC1)N=CC1CCCN1C2=O (centres undefined),-67.5% (active),-79% (active),-81.1% (active),,-90.1% (active),-92.4% (active),-97.2% (active),-44.7% (active),-59.8% (active),-89.8% (active)
Cc1cc(N(CCNc2ccnc3cc(Cl)ccc23)Cc2cccs2)nc(Cl)n1,-58.2% (active),33.9%,-15.9% (active),-79.4% (active),-93% (active),-88% (active),-6.31% (active),-38.2% (active),-2.45% (active),
Cc1cc2c3c(cccc3c1)C(=O)c1ccccc1-2,105%,78.1%,97%,60.5%,106%,97.6%,93.2%,87.2%,118%,

# — PubChem BioAssay (NCI)
